Measurements reported in PubChem BioAssay (NCATS).
Results filed as inconclusive are left out. Active and inactive are the calls of the source. Calls follow the shape of the dose curve; as a rule, active = well fitted curve in the direction sought with a large enough effect; inconclusive = small, poorly fitted or top-dose-only effect, or another doubt; inactive = no such curve, though single readings can be large; an effect the other way counts as inactive or inconclusive.

Assays:
[1] = target: Cytochrome P450 3A4 (Homo sapiens) (UniProt P08684); assay: qHTS for inhibitors of CYP3A4 against the NCATS DSHEA and TCM libraries (AID 1919971);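 also: % is scaled to controls: 0 for no effect and ±100 for the full control effect; inhibition lowers luminescence from luciferin made by CYP3A4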
Procedure, shortened: (§1)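 Read-out is luminescence after P450-Glo detection (30 min, RT). Before that: 15 min compound–enzyme preincubation, then 30-45 min reaction with 1x NADPH regeneration solution, substrate concentration isoform-specific.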

[2] = target: Cytochrome P450 2D6 (Homo sapiens) (UniProt P10635); assay: qHTS for inhibitors of CYP2D6 against the NCATS DSHEA and TCM libraries (AID 1919972); also: % is scaled to controls: 0 for no effect and ±100 for the full control effect
Procedure, shortened: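 Luminescent P450-Glo read-out of CYP2D6 turnover of a luciferin substrate after NADPH-driven reaction of 30-45 min at room temperature. Compounds were first preincubated 15 min with enzyme at titrated concentrations; quinidine was the intraplate control.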

[3] = target: Cytochrome P450 2C9 (Homo sapiens) (UniProt P11712); assay: qHTS for inhibitors of CYP2C9 against the NCATS DSHEA and TCM libraries (AID 1919973); also: potency is read from the fitted curve at half-maximal effect
Procedure, shortened: as §1

[4] = target: Cytochrome P450 2C19 (Homo sapiens) (UniProt P33261); assay: qHTS for inhibitors of CYP2C19 against the NCATS DSHEA and TCM libraries (AID 1919974);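 also: luminescence from luciferin released by CYP2C19 oxidation of a pro-luciferin substrate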; also: potency is read from the fitted curve at half-maximal effect
Procedure, shortened: as §1

[5] = KB-3-1 P-gp reporter qHTS against the NCATS DSHEA and TCM libraries (AID 1919975); also: 0% is about no effect
Procedure, shortened: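 Cell viability qHTS: 500 KB-3-1 cells/well, substances in titration, ~72 h, 37C; luminescent CellTiter-Glo read.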

[6] = target: Cytochrome P450 1A2 (Homo sapiens) (UniProt P05177); assay: qHTS for inhibitors of CYPIA2 against the NCATS DSHEA and TCM libraries (AID 1919976); also: potency is read from the fitted curve at half-maximal effect
Procedure, shortened: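 CYP1A2 + luciferin substrate, 100 mM KPO4-type buffer; cmpd 15 min RT; 1x NADPH regen, 30-45 min RT dark; detection reagent 30 min RT; luminescence. Minus-enzyme wells as background; furafylline intraplate control.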

[7] = qHTS Counterscreen for compound interference against the NCATS DSHEA and TCM libraries (AID 1919978); conditions: firefly luciferase detection reagent interference, luminescence;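 also: compounds preincubated with 1 µM D-luciferin or buffer before detection reagent; % of control where 0% means no effect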
Procedure, shortened: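 Interference check: test samples were incubated with D-luciferin (final 1 uM) or buffer only for 15 min, room temperature, in a qHTS titration up to 39.8 uM, then developed with detection reagent and read by luminescence.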

[8] = Dual reporter qHTS for agonist of Pregnane X Receptor (hPXR) against the NCATS DSHEA and TCM libraries: Fluorescence readout (AID 1920058); also: 0% is about no effect
Procedure, shortened: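 HepG2 hPXR-Luc, 2000 cells/well, 5 h attach; cpds ~24 h, 37 °C/5% CO2; CellTiter-Fluor 1 h; fluor. Ex/Em 405/540 nm = viability.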

[9] = target: Nuclear receptor subfamily 1 group I member 2 (Homo sapiens) (UniProt O75469); assay: Dual reporter qHTS for agonist of Pregnane X Receptor (hPXR) against the NCATS DSHEA and TCM libraries: Luminescence readout (AID 1920059); also: 0% is about no effect
Procedure, shortened: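 hPXR-LucHepG2 cells in phenol red-free DMEM with 5% charcoal-stripped FBS, 2000 cells/well, attached 5 h, then exposed 24 h at 37C to compounds; rifampicin as positive agonist control (2.8 nM–92 uM). Luciferase luminescence read.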

[10] = target: Nuclear receptor subfamily 1 group I member 2 (Homo sapiens) (UniProt O75469); assay: Dual reporter qHTS for antagonist of Pregnane X Receptor (hPXR) against the NCATS DSHEA and TCM libraries: Luminescence Readout (AID 1920060); also: 0% is about no effect
Procedure, shortened: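 Rifampicin-stimulated (2 uM final) hPXR-luciferase HepG2 cells were treated for 24 h with DSNP/TCM substances. Viability came from CellTiter-Fluor fluorescence, reporter activity from ONE-Glo luminescence.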

Chain of Cytochrome P450 1A2 (Homo sapiens) (P05177 whole entry, looked up): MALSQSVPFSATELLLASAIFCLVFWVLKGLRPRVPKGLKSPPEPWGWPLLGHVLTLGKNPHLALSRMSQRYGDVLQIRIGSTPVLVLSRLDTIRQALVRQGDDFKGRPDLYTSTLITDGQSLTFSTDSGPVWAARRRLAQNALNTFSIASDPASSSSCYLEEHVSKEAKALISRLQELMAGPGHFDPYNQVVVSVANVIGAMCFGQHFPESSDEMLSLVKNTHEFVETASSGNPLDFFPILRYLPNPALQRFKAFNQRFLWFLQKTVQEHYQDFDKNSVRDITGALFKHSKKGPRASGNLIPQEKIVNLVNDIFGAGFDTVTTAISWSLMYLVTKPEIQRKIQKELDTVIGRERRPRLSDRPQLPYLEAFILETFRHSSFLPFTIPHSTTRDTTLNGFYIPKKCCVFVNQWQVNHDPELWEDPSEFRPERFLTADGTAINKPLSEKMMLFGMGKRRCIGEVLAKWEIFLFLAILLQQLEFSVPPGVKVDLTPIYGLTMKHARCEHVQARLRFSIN
Chain of Cytochrome P450 2C19 (Homo sapiens) (P33261 whole entry, looked up): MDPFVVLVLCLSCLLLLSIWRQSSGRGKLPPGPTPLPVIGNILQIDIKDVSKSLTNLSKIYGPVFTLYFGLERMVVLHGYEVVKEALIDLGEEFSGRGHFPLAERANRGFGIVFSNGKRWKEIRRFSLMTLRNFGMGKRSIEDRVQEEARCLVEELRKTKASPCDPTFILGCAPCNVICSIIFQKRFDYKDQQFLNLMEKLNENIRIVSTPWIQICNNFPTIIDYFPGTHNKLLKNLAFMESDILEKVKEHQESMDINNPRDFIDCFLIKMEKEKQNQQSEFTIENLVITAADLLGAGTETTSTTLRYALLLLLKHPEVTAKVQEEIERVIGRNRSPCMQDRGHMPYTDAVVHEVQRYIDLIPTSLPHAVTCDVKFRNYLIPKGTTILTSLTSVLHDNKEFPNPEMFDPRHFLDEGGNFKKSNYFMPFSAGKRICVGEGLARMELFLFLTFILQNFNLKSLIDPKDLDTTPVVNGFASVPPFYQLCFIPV
Chain of Cytochrome P450 2D6 (Homo sapiens) (P10635 whole entry, looked up): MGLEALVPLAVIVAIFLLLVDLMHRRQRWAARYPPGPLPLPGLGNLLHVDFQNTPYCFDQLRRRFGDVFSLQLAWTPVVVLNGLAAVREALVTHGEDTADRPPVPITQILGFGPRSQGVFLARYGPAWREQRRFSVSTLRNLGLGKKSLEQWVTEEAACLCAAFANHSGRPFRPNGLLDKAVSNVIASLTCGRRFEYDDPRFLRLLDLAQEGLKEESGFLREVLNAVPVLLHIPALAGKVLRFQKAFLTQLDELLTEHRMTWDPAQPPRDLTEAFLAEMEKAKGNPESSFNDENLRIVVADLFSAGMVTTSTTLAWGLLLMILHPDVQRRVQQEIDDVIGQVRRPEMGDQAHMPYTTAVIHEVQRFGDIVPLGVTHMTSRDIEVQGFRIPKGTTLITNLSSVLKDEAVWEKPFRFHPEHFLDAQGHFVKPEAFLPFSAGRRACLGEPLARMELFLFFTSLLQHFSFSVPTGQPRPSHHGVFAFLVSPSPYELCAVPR
Chain of Nuclear receptor subfamily 1 group I member 2 (Homo sapiens) (O75469 whole entry, looked up): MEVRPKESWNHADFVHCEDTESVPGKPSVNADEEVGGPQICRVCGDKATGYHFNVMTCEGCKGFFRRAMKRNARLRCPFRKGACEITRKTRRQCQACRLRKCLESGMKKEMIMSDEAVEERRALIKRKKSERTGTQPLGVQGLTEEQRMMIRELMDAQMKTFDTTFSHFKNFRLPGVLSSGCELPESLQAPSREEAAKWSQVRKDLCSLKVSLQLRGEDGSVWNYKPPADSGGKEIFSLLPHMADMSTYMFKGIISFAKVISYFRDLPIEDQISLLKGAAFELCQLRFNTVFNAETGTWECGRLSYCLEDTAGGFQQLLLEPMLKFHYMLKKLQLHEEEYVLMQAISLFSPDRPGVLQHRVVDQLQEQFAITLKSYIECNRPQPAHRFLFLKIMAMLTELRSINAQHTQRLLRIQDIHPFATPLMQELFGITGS
Chain of Cytochrome P450 2C9 (Homo sapiens) (P11712 whole entry, looked up): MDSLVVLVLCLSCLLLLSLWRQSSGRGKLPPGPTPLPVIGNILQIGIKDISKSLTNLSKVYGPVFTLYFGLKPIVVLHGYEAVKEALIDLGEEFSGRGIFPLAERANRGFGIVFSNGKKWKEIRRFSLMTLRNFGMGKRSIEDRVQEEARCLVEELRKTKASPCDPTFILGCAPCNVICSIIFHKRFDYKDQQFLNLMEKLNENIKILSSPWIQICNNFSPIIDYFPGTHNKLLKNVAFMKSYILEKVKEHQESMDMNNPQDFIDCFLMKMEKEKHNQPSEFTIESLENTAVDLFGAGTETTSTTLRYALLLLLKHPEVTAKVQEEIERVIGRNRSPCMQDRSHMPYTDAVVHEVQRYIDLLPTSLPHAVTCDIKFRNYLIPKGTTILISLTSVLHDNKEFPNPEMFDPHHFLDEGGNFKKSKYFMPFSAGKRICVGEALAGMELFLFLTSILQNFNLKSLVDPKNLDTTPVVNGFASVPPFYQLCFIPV
Chain of Cytochrome P450 3A4 (Homo sapiens) (P08684 whole entry, looked up, canonical isoform): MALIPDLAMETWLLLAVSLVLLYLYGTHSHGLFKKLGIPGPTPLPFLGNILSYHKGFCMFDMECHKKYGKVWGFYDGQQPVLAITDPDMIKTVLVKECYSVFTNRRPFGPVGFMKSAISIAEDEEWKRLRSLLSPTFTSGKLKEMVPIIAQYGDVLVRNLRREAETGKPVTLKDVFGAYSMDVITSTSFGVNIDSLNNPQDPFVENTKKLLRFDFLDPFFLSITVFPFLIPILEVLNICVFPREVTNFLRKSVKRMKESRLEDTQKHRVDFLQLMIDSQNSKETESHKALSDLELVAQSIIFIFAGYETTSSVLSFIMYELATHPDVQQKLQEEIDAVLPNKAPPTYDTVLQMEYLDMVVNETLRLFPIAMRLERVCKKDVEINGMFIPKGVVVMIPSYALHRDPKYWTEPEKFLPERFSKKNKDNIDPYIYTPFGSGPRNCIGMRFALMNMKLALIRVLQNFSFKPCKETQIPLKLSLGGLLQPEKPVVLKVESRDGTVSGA

CCCCCCCCCC(=O)O
inactive: outcome [1] | outcome [2] | Potency [3] | Potency [4] | outcome [5] | Potency [6] | max response [7] -0.481% | outcome [8] | outcome [9] | outcome [10]

O=C(O)CC(O)(CC(=O)O)C(=O)O
inactive: outcome [1] | outcome [2] | Potency [3] | Potency [4] | outcome [5] | Potency [6] | max response [7] -0.506% | outcome [8] | outcome [9]

CC(=O)C1=C(O)C=C2Oc3c(C(C)=O)c(O)c(C)c(O)c3[C@]2(C)C1=O
active: Potency [3] 4.47 µM | Potency [4] 3.98 µM | Potency [6] 7.94 µM
inactive: outcome [5] | max response [7] -5.05% | outcome [8] | outcome [10]

C=C1[C@H]2CC[C@H](C(=O)O)[C@@]23CC[C@H](C3)C1(C)C
inactive: outcome [2] | Potency [3] | Potency [4] | outcome [5] | Potency [6] | max response [7] 1.56% | outcome [8] | outcome [9] | outcome [10]
